High-throughput results as filed in PubChem BioAssay.
Rows were chosen to be rich in hits. Some 16% of all compounds tested hit in one or more screens of this group.
TDP1 cell noCPT: qHTS for Inhibitors of human tyrosyl-DNA phosphodiesterase 1 (TDP1): qHTS in cells in absence of CPT; DT40 Tdp1-/- hTDP1 cells, no CPT, ATP luminescence, 48 h; Potency, µM (doses to about 46.2 µM), usual class: inhibitors; 420,000 tested, 15% active; further: nearly all actives have a fitted effect of over 55% in size
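Growth kinetics read by CellTiter-Glo luminescence after ≥48 hr at 37 °C. Cells: DT40 Tdp1-/- stably carrying human TDP1, 400 per well, compound exposure in the absence of CPT (DMSO vehicle).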
TDP1 inh: qHTS Assay for Inhibitors of Tyrosyl-DNA Phosphodiesterase (TDP1). Tyrosyl-DNA phosphodiesterase 1 (Homo sapiens), Q9NUW8. recombinant TDP1, AlphaScreen DNA substrate cleavage. Potency, µM (doses to about 130 µM), most hits filed as inhibitors. 350,000 tested, 0.28% active; further: nearly all actives have a fitted effect of over 40% in size
Target sequence (Q9NUW8 whole entry, looked up): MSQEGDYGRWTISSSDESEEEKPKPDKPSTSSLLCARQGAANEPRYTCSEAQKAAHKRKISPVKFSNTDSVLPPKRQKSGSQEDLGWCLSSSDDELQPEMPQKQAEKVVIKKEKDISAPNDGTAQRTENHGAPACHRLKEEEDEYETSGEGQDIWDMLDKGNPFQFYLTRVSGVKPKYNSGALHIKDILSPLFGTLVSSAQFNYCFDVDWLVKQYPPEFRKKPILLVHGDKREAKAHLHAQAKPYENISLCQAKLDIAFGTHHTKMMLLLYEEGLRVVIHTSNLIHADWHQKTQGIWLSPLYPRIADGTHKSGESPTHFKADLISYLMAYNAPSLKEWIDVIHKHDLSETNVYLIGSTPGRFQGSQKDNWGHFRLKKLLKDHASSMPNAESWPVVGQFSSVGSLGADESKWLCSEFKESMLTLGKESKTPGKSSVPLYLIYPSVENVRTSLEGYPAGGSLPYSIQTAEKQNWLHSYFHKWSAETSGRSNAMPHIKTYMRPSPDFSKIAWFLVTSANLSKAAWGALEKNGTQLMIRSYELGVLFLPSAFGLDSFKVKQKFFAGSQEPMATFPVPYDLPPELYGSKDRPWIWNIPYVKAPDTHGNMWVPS
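Tdp1 1 nM final; 15 min RT w/ cpd; substrate 15 nM, 5 min; beads 10 ug/ml, 10 min; AlphaScreen read. Neg ctrl: no enzyme.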
miR-21 act: qHTS Assay for Modulators of miRNAs and/orActivators of miR-21; HeLa miR-21 FLuc reporter, luciferase, 48 h; Potency, µM (series often up to 38.3 µM), usual class: activators; 340,000 tested, under 10 active; AID 2288, 2010;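 further: miR-21 action dims this reporter so a rising signal means less miR-21 action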
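HeLa miR-21-FLuc reporter line, endogenous miR-21; 2000 cells/well in DMEM/10% FBS; compound titration up to ~40uM final, 48 h, 37 degree Celsius; luciferase detection reagent, 15 min lysis, CCD luminescence.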
TDP1 cell CPT: qHTS for Inhibitors of human tyrosyl-DNA phosphodiesterase 1 (TDP1): qHTS in cells in presence of CPT; chicken DT40 Tdp1-/-;hTDP1 cells + 20 nM CPT, ATP luminescence, 48 h; Potency, µM (doses to about 46.2 µM), most hits filed as inhibitors; 420,000 tested, 12% active; further: nearly all actives have a fitted effect of over 55% in size
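Cell growth measured by CellTiter-Glo luminescence after a minimum 48 h, 37 C compound exposure with 20 nM CPT in Tdp1-knockout DT40 cells stably expressing hTDP1, seeded 400/well; qHTS titration format.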
uPA surface inh: qHTS for Inhibitors of Cell Surface uPA Generation; cell surface uPA generation assay, qHTS; Potency, µM (doses to about 38.3 µM), most hits filed as inhibitors; 330,000 tested, 0.31% active; active means well fitted inhibition curve with a large enough effect; inconclusive means small, poorly fitted or top-dose-only effect; inactive means no such curve, though single readings can be large or run the other way; tested in mouse RAW 264.7 cells; further: nearly all actives have a fitted effect of over 55% in size
Hits are given with their value. Unless noted, the call rests on the fitted dose curve; in most records, active means well fitted curve in the direction sought with a large enough effect; inconclusive means small, poorly fitted or top-dose-only effect, or another doubt; inactive means no such curve, though single readings can be large; an effect the other way counts as inactive or inconclusive.

What do the screens show for `O=C(Nc1cccnc1)c1ccc2ccccc2c1O`?
TDP1 cell noCPT: 13µM; miR-21 act: inactive; TDP1 cell CPT: inactive; uPA surface inh: inactive

How did CCOC(=O)c1[nH]c(C)c(C(=O)Nc2ccc(C)c(Cl)c2)c1C do in these assays?
TDP1 cell noCPT: inconclusive; TDP1 inh: inactive; miR-21 act: inactive; TDP1 cell CPT: 16µM

Results for COc1ccc(C)cc1NS(=O)(=O)c1ccc(-c2cnc(C3CC3)o2)cc1 ?
TDP1 cell noCPT: 0.0651µM; TDP1 inh: inactive; miR-21 act: inconclusive; TDP1 cell CPT: 0.0651µM; uPA surface inh: inactive

How did O=C(NCc1ccc(Cl)cc1)c1ccc2c(c1)NC(=O)C(CS(=O)(=O)Cc1ccccc1Cl)N2 (centres undefined) do in these assays?
TDP1 cell noCPT: inconclusive; TDP1 inh: inactive; miR-21 act: inactive; TDP1 cell CPT: inconclusive

What do the screens show for `COc1cc(OC)cc(-c2nnc(NC(=O)c3ccc4c(c3)OCCO4)o2)c1`?
TDP1 cell noCPT: 8.2µM; TDP1 inh: inactive; miR-21 act: inactive; TDP1 cell CPT: 10µM; uPA surface inh: inactive

How did CCc1cnc2c(c1SCCC(C)C)c(=O)n(C)c(=O)n2C do in these assays?
TDP1 cell noCPT: inconclusive; TDP1 inh: inactive; miR-21 act: inactive; TDP1 cell CPT: 26µM

Results for CCOC(=O)c1ccc(NC(=O)Nc2cc(C)on2)cc1 ?
TDP1 cell noCPT: inactive; TDP1 inh: inactive; miR-21 act: inactive; TDP1 cell CPT: inactive; uPA surface inh: inactive

What do the screens show for `O=C(c1ccccc1)N1CCC(O)(c2cccnc2)CC1`?
TDP1 cell noCPT: inactive; TDP1 inh: inactive; miR-21 act: inactive; TDP1 cell CPT: inactive; uPA surface inh: inactive

How did O=C(Nc1nccs1)c1sc2ccccc2c1Cl do in these assays?
TDP1 cell noCPT: 20.6µM; TDP1 inh: inactive; miR-21 act: inactive; TDP1 cell CPT: inconclusive; uPA surface inh: inactive

How did COc1ccc(OC)c(Nc2nc(NCc3ccco3)nc(N)c2[N+](=O)[O-])c1 do in these assays?
TDP1 cell noCPT: inconclusive; TDP1 inh: inactive; miR-21 act: inactive; TDP1 cell CPT: inactive; uPA surface inh: inactive

Results for Cc1cc(C)c(CN2CCN(C(=O)Cn3cnc4c(OCc5ccccc5)ncnc43)CC2)c(C)c1 ?
TDP1 cell noCPT: 2.59µM; TDP1 inh: inactive; TDP1 cell CPT: 8.2µM; uPA surface inh: inconclusive

How did CCCn1ccc2c(OCC(=O)Nc3ccc(F)cc3F)cccc2c1=O do in these assays?
TDP1 cell noCPT: inconclusive; TDP1 inh: inactive; miR-21 act: inactive; TDP1 cell CPT: 16.4µM

Results for O=c1cc(-c2cccc(O)c2)oc2c(O)c(O)ccc12 ?
TDP1 cell noCPT: inconclusive; TDP1 inh: inactive; TDP1 cell CPT: inconclusive

What do the screens show for `CCOC(=O)C1CCCN(C(=O)c2ccc(OC)c([N+](=O)[O-])c2)C1` (centres undefined)?
TDP1 cell noCPT: inactive; TDP1 inh: inactive; miR-21 act: inactive; TDP1 cell CPT: inactive; uPA surface inh: inactive

What do the screens show for `COc1ccc(C2CCc3cc4c(cc3C2=NOC(C)=O)OCO4)cc1OC` (centres undefined)?
TDP1 cell noCPT: 15µM; TDP1 cell CPT: 21µM

Results for O=C(Cn1cnc2c(oc3ccccc32)c1=O)NCc1ccco1 ?
TDP1 cell noCPT: inactive; TDP1 inh: inactive; miR-21 act: inactive; TDP1 cell CPT: inactive; uPA surface inh: inactive

What do the screens show for `COc1cc(NC(=O)c2ccccc2)c(OC)cc1NC(=O)CSc1[nH]c(=O)cc(C)c1C#N`?
TDP1 cell noCPT: 2.3µM; TDP1 inh: inactive; miR-21 act: inactive; TDP1 cell CPT: 3.7µM; uPA surface inh: inactive

What do the screens show for `COc1ccc(-c2cc(-c3ccc4c(c3)NC(=O)CO4)nc3c2COc2ccc(F)cc2-3)cc1`?
TDP1 cell noCPT: 1.5µM; TDP1 inh: inactive; miR-21 act: inactive; TDP1 cell CPT: inconclusive

What do the screens show for `OCCNc1nc(Nc2ccc(O)cc2)nc2ccccc12`?
TDP1 cell noCPT: inconclusive; miR-21 act: inactive; TDP1 cell CPT: inconclusive; uPA surface inh: inactive

Results for CC(=O)N1CCN(c2ccccc2NC(=O)c2ccc3ccccc3c2)CC1 ?
TDP1 cell noCPT: inconclusive; miR-21 act: inactive; TDP1 cell CPT: inactive; uPA surface inh: inactive
